The campaign covered roughly 310,000 compounds. About 1,900 (0.61%) were called active. Roughly 8% stayed inconclusive and do not appear here. Calls follow the shape of the full dose curve; tested in A549 cells. The full list was thinned out, with actives kept by preference.
Assay: qHTS for Stage-Specific Inhibitors of Vaccinia Orthopoxvirus: mCherry Reporter Primary qHTS; also: nearly all actives have a fitted effect of over 35% in size
Conditions: Vaccinia virus mCherry reporter infection, fluorescence; series mostly up to 36.5 µM; activity change, negative = inhibition: at the top concentration
% is scaled to controls: 0 for no effect and ±100 for the full control effect; potency is read from the fitted curve at half-maximal effect.

Structure (SMILES) | Potency | activity change, negative = inhibition | outcome
CC(C)N1CCc2c(sc(NC(=O)Cc3ccccc3)c2C#N)C1 |  | -27% (inactive) | 
Cc1cc2nc(-c3ccc(Cl)cc3)c(Cc3cccc(F)c3)n2c(C)c1Br |  | 24.4% (inactive) | 
CN(C)CCNC(=O)c1ccc(Cl)c2cc3ccccc3nc12 | 1.78 µM (active) |  | 
c1cncc(CNCCc2c[nH]c3ccccc23)c1 |  | -26.3% (inactive) | 
Nc1ncn(C2OC(CO)C(O)C2O)c(=O)n1 (stereo not drawn) | 10 µM (active) |  | 
SCc1nc2ccc(Cl)cc2[nH]1 |  | -20.9% (inactive) | 
CCNC(=O)N1c2ccccc2Sc2ccccc21 |  | -3.31% (inactive) | 
CN1OC[C@@H]2CN(C(=O)c3ccc(-c4ccccc4)cc3)[C@H](c3ccc(-c4cccc(F)c4)cc3)C[C@@H]21 |  | -2.21% (inactive) | 
CC1(C)CCSC(/C=C/c2ccccc2)=N1 | 11.2 µM (active) |  | 
COc1cccc(C(O)c2nc(-c3ccc(C)c(C)c3)cs2)c1 (stereo not drawn) |  | 1.77% (inactive) | 
CC1(C)OC(=O)C2=C(C[C@@H](C3CCCCC3)O[C@@H]2c2ccc(Cl)cc2)O1 |  | 4.01% (inactive) | 
CC(=O)c1ccc(-c2cnc3c(NC=O)cc(-c4cccc(NS(C)(=O)=O)c4)cn23)cc1 | 11.2 µM (active) |  | 
COc1c(O)ccc2c1CN1CCc3cc4c(cc3C1C2)OCO4 (stereo not drawn) | 11.2 µM (active) |  | 
CC(C)Nc1nc(NCCOc2ccccc2Cl)c2sccc2n1 |  | -28.6% (inactive) | 
CCOCCC(=O)Nc1ccc2c(c1)c(=O)n(C)n2-c1ccc2ccccc2c1 |  | -4.6% (inactive) | 
CCc1ccc(C(=O)NNC(=O)C2CCN(c3ncnc4sc(C)c(C)c34)CC2)cc1 |  | -18.3% (inactive) | 
CCCC[C@@H]1CN=C(N)N1CCc1cc(C(F)(F)F)cc(C(F)(F)F)c1 | 11.2 µM (active) |  | 
CC(C)Oc1c(Br)cc(Br)cc1/C=N/NC(N)=S | 3.98 µM (active) |  | 
CCOC(=O)N1CCN(C(=O)C[C@@H]2C[C@@]3(C(=O)OC)CC(C)(C)CC=C3N(Cc3ccco3)C2=O)CC1 |  | -26.4% (inactive) | 
O=C(CCN1C(=O)/C(=C/c2cccs2)SC1=S)NNC(=O)c1cccc(O)c1 |  | -8.34% (inactive) | 
Cc1nc2c(OCc3ccc(Cl)cc3)cccn2c1N(C)Cc1cccs1 |  |  | inactive
CCN1CCN(c2ccc(/C=C/c3ccnc4ccccc34)cc2)CC1 |  | 8.12% (inactive) | 
C(=Nc1ccc(/C=C/c2ccnc3ccccc23)cc1)Nc1ccc(/C=C/c2ccnc3ccccc23)cc1 |  | -8.7% (inactive) | 
S=C(c1ccccc1)N1CCCC1 |  | -10.8% (inactive) | 
COc1cccc(-c2cc3nc(NCc4ccccc4OC)n(C)c(=O)c3s2)c1 |  | -20.6% (inactive) | 

Structure (SMILES) | Potency | activity change, negative = inhibition | outcome
COCOCCn1cc(CN2CCS(=O)(=O)N(Cc3ccc(-c4ccc(OC)cc4)cc3)C(CC(C)C)C2=O)nn1 (stereo not drawn) |  | -13.6% (inactive) | 
Cc1ccc(CNC(=O)CSC2=Nc3ccccc3C3=NC(C)C(=O)N23)cc1 (stereo not drawn) |  | -17.4% (inactive) | 
CSc1nc(-c2ccccc2)nc(C(Cl)Cl)n1 | 12.6 µM (active) |  | 
CSc1nc(Nc2ccc(F)cc2)cc(-c2ccccc2)n1 |  | -19% (inactive) | 
CCc1cc(C(=O)N(CC)CC(=O)Nc2c(F)cccc2F)sc1C |  |  | inactive
CC(OC(=O)c1ccc(Cl)cc1O)C(=O)NCCC1=CCCCC1 (stereo not drawn) |  |  | inactive
CCC(C(=O)NC(C)(C)C)n1c(-c2ccccc2)nc2ccccc21 (stereo not drawn) |  | -9.32% (inactive) | 
CCCNC(=O)C1(C)CCCN(C(=O)c2oc3ccccc3c2C)C1 (stereo not drawn) |  | 3.6% (inactive) | 
O=C1N=C(N2CCCC2)S/C1=C\c1cccc(Br)c1 |  |  | inactive
CCCNC(=O)C1(C)CCN(Cc2ccc(Cl)c(Cl)c2)C1 (stereo not drawn) |  | 10.3% (inactive) | 
CC(=O)N1Cc2cc(C(=O)NCc3cccc(F)c3)nc(-c3cccc(C4=CCCCC4)c3)c2[C@H]1CCO |  | 19.3% (inactive) | 
CC1Cc2ccccc2N1S(=O)(=O)c1c(N)n(C)c(=O)n(C)c1=O (stereo not drawn) |  |  | inactive
Cc1ccnc(NC(=O)C2CCN(S(=O)(=O)c3c(C)c(C)cc(C)c3C)CC2)c1 | 11.2 µM (active) |  | 
O=C(Nc1ccc(NC(=O)c2ccccc2F)cc1)c1ccccc1F |  | -15% (inactive) | 
CC(C)(C)CC(C)(C)NCC(O)COCCOc1ccc(Br)cc1 (stereo not drawn) | 12.6 µM (active) |  | 
CCc1nc2c(OCc3ccc(C(F)(F)F)cc3)cccn2c1N(C)C(=O)CC(C)C |  | -0.664% (inactive) | 
Cc1ccc(Nc2nc(CSc3nnc(-c4ccncc4)n3-c3ccccc3C)cs2)cc1 | 10 µM (active) |  | 
Cc1c(Cl)c([N+](=O)[O-])nn1CCCC(=O)Nc1cc(Cl)ccc1Cl |  | -18.7% (inactive) | 
Nc1nc(SCc2ccc([N+](=O)[O-])cc2)c2ncn(C3OC(CO)C(O)C3O)c2n1 (stereo not drawn) |  | -29.7% (inactive) | 
CCN1CCN(c2ncnc3c2cnn3-c2ccc(C)c(C)c2)CC1 |  | -9.72% (inactive) | 
CCOC(=O)c1ccccc1C(=O)N1CCOCCOCCOCC1 |  | -10.9% (inactive) | 
CCOc1ccc(/C=N/NC(N)=S)cc1 | 1 µM (active) |  | 
Cc1ccccc1-c1nc(NC(C)C)nc2cc(-c3ccccc3)sc12 |  |  | inactive
COC(=O)[C@]12CCCCC=C1N(Cc1ccc3c(c1)OCO3)C(=O)[C@H](CC(=O)NCc1cccs1)C2 |  | -23.1% (inactive) | 
CCC(C)N1C(=O)S/C(=C/c2ccc(Sc3nc4ccccc4[nH]3)o2)C1=O (stereo not drawn) | 12.6 µM (active) |  | 

Structure (SMILES) | Potency | activity change, negative = inhibition | outcome
CC(C)c1cccc(-c2csc(C(O)c3ccccc3)n2)c1 (stereo not drawn) |  |  | inactive
CSCCC(C(=O)NC(C)(C)C)n1c(-c2ccccc2)nc2ccccc21 (stereo not drawn) |  | 5.73% (inactive) | 
CC(=O)Nc1cccc(-c2cc(NC(C)=O)c3ncc(-c4ccccc4)n3c2)c1 |  |  | inactive
Cc1ccc(S(=O)(=O)N2C[C@H]3n4c(=O)ccc(=O)n4C[C@H](OC(=O)NC4CCCC4)[C@@]3(O)C2)cc1 |  | -13.2% (inactive) | 
CN(C)C(CNC(=O)c1cccc(S(=O)(=O)N2CCc3ccccc3C2)c1)c1ccccc1 (stereo not drawn) |  | -25.9% (inactive) | 
O=C(Nc1ccc2c(c1)OCCO2)C(C1CC1)N1CCC(Cc2ccccc2)CC1 (stereo not drawn) |  | 44.7% (inactive) | 
C=CCC[C@H](Cc1ccc(F)cc1)C(=O)OC[C@@H](Cc1c[nH]c2ccccc12)NC(=O)[C@H](CC=C)CC(=O)N[C@H](CO)Cc1ccccc1 |  | -11% (inactive) | 
CC(=O)Nc1ccc(C=CC(=O)c2ccc([N+](=O)[O-])cc2)cc1 |  | -0.232% (inactive) | 
Clc1ccc2nc(-c3ccccc3)nc(C(Cl)Cl)c2c1 |  | -15.5% (inactive) | 
CN(C)C(=O)CCc1ccc2c3c([nH]c2c1)[C@]1(CCC2CCCC2)[C@@H](C(=O)N2CCOCC2)C[C@H](CC(=O)NCc2ccco2)C(=O)N1CC3 |  | 2.15% (inactive) | 
CCCCC[C@@H]1C=C(C(=O)OCC)[C@H](c2ccccc2)N1S(=O)(=O)c1ccc(C)cc1 |  | 5.26% (inactive) | 
Cc1ccccc1-c1ccc(Nc2ccc(C(=O)N3CCOCC3)cc2)nn1 |  | -14.9% (inactive) | 
COc1cccc(/C=N/Nc2ncc(C(F)(F)F)cc2Cl)c1O | 11.2 µM (active) |  | 
O=C(COc1ccccc1C(=O)Nc1ccccc1)Nc1cccc(F)c1 |  | -27.2% (inactive) | 
C=C1C([C@@]2(C)C(OC(C)=O)CC(=O)O[C@@](C)(COC(C)=O)C2CC(=O)OC)C(OC=O)C(OC(=O)C(O)C(C)CC)[C@]2(C)C(c3ccoc3)CC(=O)C12O (stereo partly drawn) | 2 µM (active) |  | 
Cc1[nH]c2ccccc2c1C(=O)c1cc([C@H](NC(=O)OC(C)(C)C)C(C)C)sc1N |  | -10.6% (inactive) | 
CCOc1ccc(OCc2ccc(C(=O)N(C)c3ccccc3)o2)cc1 |  | -11.1% (inactive) | 
O=C(CCCN1C(=O)/C(=C/c2ccco2)SC1=S)Nc1ccccc1 |  | -12.4% (inactive) | 
COc1ccc(-c2nnc(SCc3cccnc3)o2)cc1 |  | -12.4% (inactive) | 
CCOC(=O)[C@]12CCC=C1N(CCC1=CCCCC1)C(=O)[C@H](CC(=O)NCc1ccc(C)o1)C2 |  |  | inactive
Cc1cccc(N2CCN(c3ccc(NC(=O)/C=C\C(=O)O)cc3)CC2)c1 |  | -0.733% (inactive) | 
C=CC[C@@H](CC(=O)N[C@@H](CO)Cc1ccccc1)C(=O)N[C@H](COC(=O)[C@H](CC=C)CC(=O)OC(C)(C)C)Cc1ccccc1 |  | -14.1% (inactive) | 
CC(C)C1CCN(C(=O)C2CCC(=O)N(C3CCCCCC3)C2)CC1 (stereo not drawn) |  | -22.2% (inactive) | 
CC(NC(=O)c1ccccc1)C(=O)Nc1ccccc1 (stereo not drawn) |  | -16.4% (inactive) | 
C/C=C/NNC(=O)Cc1ccc(OC)cc1 | 11.2 µM (active) |  | 

Structure (SMILES) | Potency | activity change, negative = inhibition | outcome
Nc1nonc1-n1nnc(C(=O)N/N=C/c2cc(Br)ccc2O)c1CSC1=NCCS1 | 7.08 µM (active) |  | 
c1ccc2sc(NN=C3CCCC3)nc2c1 |  | -13.5% (inactive) | 
CCOC(=O)[C@]12CCCC=C1N(CCC1=CCCCC1)C(=O)[C@H](CC(=O)N1CCSCC1)C2 |  |  | inactive
CCCc1ccc(C(O)c2ncc(-c3cccc(OC)c3)[nH]2)cc1 (stereo not drawn) |  | 3.12% (inactive) | 
CN(C)C(=O)c1cccc(-c2cnc3c(NC=O)cc(-c4ccc(C(=O)N5CCOCC5)cc4)cn23)c1 | inactive |  | 
CN(CC(=O)O)C(=O)c1ccccc1 |  | -12.1% (inactive) | 
NC(=S)N/N=C/c1coc2cc(Cl)ccc2c1=O |  | -7.3% (inactive) | 
CCC(CC)C(C(=O)NC1CCCC1)N1CCN(c2cc(C)nc3ccccc23)CC1 (stereo not drawn) |  | 19.7% (inactive) | 
CC(C)(C)S(=O)N1Cc2cc(C(=O)NCCCN3CCOCC3)nc(-c3cccc(-c4cc5ccccc5o4)c3)c2[C@H]1CCO (stereo partly drawn) |  |  | inactive
CCC(C)C(=O)O[C@@H]1C[C@@]2(C)C(c3ccoc3)OC(=O)CC23OC2(C)O[C@@]14[C@@]1(C)C(CC(=O)OC)C5(C)CC1(O)C(O)(C5OC(=O)C1(C)OC1C)C(OC(C)=O)[C@@]34O2 (stereo partly drawn) |  |  | inactive
Cc1nn(-c2ccccc2)c(C)c1NC(=O)COc1ccc(Cl)cc1Cl |  | -12.6% (inactive) | 
CCOc1ccc(/C=N\NC(=O)c2c(C)nc3cc(C)ccn23)cc1 |  | -22.5% (inactive) | 
Cc1ccccc1NC(=O)Cc1nc(COC(=O)C(C)(C)Oc2ccc(Cl)cc2)cs1 |  | -3.94% (inactive) | 
COc1ccc2sc(-c3ccc(N(C)C)cc3)c(C#CCO)c2c1 | 12.6 µM (active) |  | 
CCN(CC)c1ccc(/C=N/Nc2nc(C)cc(C)n2)c(O)c1 | 2.51 µM (active) |  | 
CCCCN(C=O)c1c(CC)nc2c(OCCC3CCCCC3)cccn12 |  | -14.4% (inactive) | 
CCCCCNC(=O)C(c1ccc(OC)cc1)n1c(=O)c(-c2ccccc2)nc2ccccc21 (stereo not drawn) |  |  | inactive
C/C(=N\NC(=O)Cc1ccc(Cl)cc1)c1ccccn1 | 5.01 µM (active) |  | 
Cc1ccc(S(=O)(=O)Nc2nc(C)cc(N/N=C/c3ccc(O)cc3)n2)cc1 |  | -6.98% (inactive) | 
COc1ccc(NC(=O)CN2C(=O)NC(C)(c3ccccc3)C2=O)cn1 (stereo not drawn) |  |  | inactive
COc1cccc(NC(=O)Nc2ccc(F)cc2)c1 |  | -29.6% (inactive) | 
O=C1C(Sc2cccc(F)c2)=C[C@@]2(O)CC[C@@H](O)[C@]1(Sc1cccc(F)c1)[C@H]2O |  | -11.8% (inactive) | 
CCCCC(CCCC)c1ccc(C=Nc2ccc(/C=C/c3ccnc4ccccc34)cc2)cc1 |  | -8.04% (inactive) | 
